According to PubChem BioAssay AID1347417 (National Center for Advancing Translational Sciences (NCATS), 2020):
The whole screen tested about 120,000 compounds, of which about 5,300 (4.4%) were called active. Not shown: some 22% with an inconclusive outcome. Shown is part of a subset that was picked to be rich in actives. Entries that show only a call come without a potency. Values without a mark were called inactive. Calls follow the shape of the dose curve; as a rule, active = well fitted inhibition curve with a large enough effect; inconclusive = small, poorly fitted or top-dose-only effect; inactive = no such curve, though single readings can be large or run the other way.

assay: qHTS Primary assay for Inhibitors of Plasmodium falciparum Dd2 growth in vitro; also: nearly all actives have a fitted effect of over 65% in size; details: P. falciparum Dd2 growth, SYBR Green, 72 h; series mostly up to 28.9 µM
Summary of the method: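 Readout: SYBR Green fluorescence, 485 nm excitation, 535 nm emission, after ~16 h lysis at 37C. Before that, Dd2-infected red cells (2.5% hematocrit) grew 72 h with compound, 29 uM top final concentration.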
Potency is read from the fitted curve at half-maximal effect.

Row | Compound | Potency | activity, negative = inhibition | outcome
1 | COc1ccccc1CNC(=O)CCn1c(=O)c2ccccc2n(CC(=O)Nc2cccc(Cl)c2)c1=O | inactive |  | 
2 | c1cncc(-c2cnc([C@@H]3COCCN3Cc3cnc4ccccc4c3)[nH]2)c1 | inactive |  | 
3 | CCC(=O)N1N=C(c2ccc(OC)cc2)CC1c1cn(-c2ccccc2)nc1-c1cccs1 (configuration not stated) | 11.2 µM (active) |  | 
4 | Cc1ccc(Cn2c(=O)n(CCCC(=O)NCc3ccccc3Cl)c(=O)c3ccccc32)cc1 | inactive |  | 
5 | C[S+](=O)([O-])c1ccc(CC(=O)N2CC(CNC(=O)C3CC3)C3(C2)CN(c2ccccc2)C3)cc1 (configuration not stated) | inactive |  | 
6 | COCCNC(=O)CCc1cc2ccc(C)cc2[nH]c1=O | inactive |  | 
7 | O=c1cc(N2CCOCC2)cnn1Cc1cc(C(F)(F)F)ccc1F | inactive |  | 
8 | CCc1ccc(NC(=O)N2CCCC(Cn3cnc4cccnc43)C2)cc1 (configuration not stated) | inactive |  | 
9 | Cn1cc(CC(=O)N2CCCc3ncc(C(=O)NCc4ccc(F)cc4)cc32)c2ccccc21 | inactive |  | 
10 | CN(CCc1cn[nH]c1)c1ccc(-c2nc(-c3ccccc3F)no2)cn1 | inactive |  | 
11 | O=C1CCNCCCOCCN1 | inactive |  | 
12 | Cc1ccc(S(=O)(=O)N2CCCC(CCC(=O)NC3CCCCC3)C2)cc1 (configuration not stated) | 12.6 µM (active) |  | 
13 | O=C(Cc1ccsc1)N1CCC(Oc2ccccc2)C1 (configuration not stated) | inactive |  | 
14 | Cn1cc(CN2CCOC[C@H](Oc3ccc(S(C)(=O)=O)cc3)C2)c2ccccc21 | 10 µM (active) |  | 
15 | O=C(Nc1cccnc1)N[C@@H]1C[C@H](CO)[C@@H](O)[C@H]1O | inactive |  | 
16 | COCc1cc(C[C@@H]2CC[C@H](O)[C@@H](CN(CC3CCCCC3)CC3CCCCC3)O2)no1 | 3.16 µM (active) |  | 
17 | COCCC(=O)NCCC1CCN(C(=O)Nc2ccccc2F)CC1 | inactive |  | 
18 | O=C(CSc1nccn1-c1ccc(F)cc1)Nc1cccc2ccccc12 | inactive |  | 
19 | O=C(NC1CCCC1)N1CCC(c2noc(-c3ccccc3)n2)C1 (configuration not stated) |  | 13.8% [at 5.79 µM] | 
20 | Cn1nc2c(c1NC(=O)Cn1nc3c(cc1=O)CCCC3)CSC2 | inactive |  | 
21 | Oc1ccc(-c2nc(C3CC3)nc3c2CN(Cc2ccc(F)cc2)CC3)cc1 | 5.62 µM (active) |  | 
22 | Cc1nc(N2CCC(NC(=O)c3cnccn3)CC2)cc(C(F)(F)F)n1 | inactive |  | 
23 | O=C1CC(c2noc(-c3ccc(F)c(Cl)c3)n2)CN1c1ccc(F)cc1 (configuration not stated) | inactive |  | 
24 | Cn1nnnc1SCCCNCc1ccc(Cl)cc1 | inactive |  | 
25 | Cc1cc(N2CCN(c3cccc(C(F)(F)F)c3)CC2)n2nc(-c3ccccc3)nc2n1 | inactive |  | 

Row | Compound | Potency | activity, negative = inhibition | outcome
26 | COc1ccc(O[C@H]2COCCN(S(=O)(=O)c3c(C)noc3C)C2)cc1 | inactive |  | 
27 | O=C1Cc2c(-c3ccc(CO)cc3)n[nH]c2CN1CC1CCOCC1 | inactive |  | 
28 | O=C(CN1C(=O)COc2ccc(C(=O)COc3ccc(Cl)cc3F)cc21)NCCc1ccccc1 | inactive |  | 
29 | COCCNC(=O)C1c2ccccc2C(=O)N(C2CCCC2)C12CCCCC2 (configuration not stated) | inactive |  | 
30 | CCc1nc2c(c(-c3ccc(OC)cc3)n1)CCN(CC1CCCCC1)CC2 | inactive |  | 
31 | O=C(NCCc1ccc(Cl)cc1)c1ccc2nccn2c1 | inactive |  | 
32 | CC(=O)N1CCC(C(=O)NCC(=O)N2CCCCCCNC(=O)CC2c2ccccc2)CC1 (configuration not stated) | inactive |  | 
33 | CC1=C[C@@H](CN(CC2CC2)CC2CC2)[C@H](C(C)C)C[C@H]1Cc1nc2c(C)cccc2[nH]1 | 7.08 µM (active) |  | 
34 | COC[C@H]1CCCN1C(=O)C(C)[C@@H]1CC[C@@]2(C)CC[C@H](NC(C)=O)[C@@H](C)[C@@H]2[C@H]1O (some centres not stated) | inactive |  | 
35 | COc1ccc(CC(=O)N2CCC(Cc3nc(-c4ccccc4)no3)CC2)cc1OC | inactive |  | 
36 | c1ccc(-c2nnc(CN3CCN(c4cnccn4)CC3)o2)cc1 | inactive |  | 
37 | COc1ccc(N2C(=O)C3(CCCCC3)C2C(=O)NCCc2ccncc2)cc1 (configuration not stated) | inactive |  | 
38 | COc1ccc(CNC(=O)N2CCCCC2c2noc(COCC3CC3)n2)cc1 (configuration not stated) | inactive |  | 
39 | COc1ccc(CNC(=O)[C@@H]2Cc3cn(Cc4ccncc4)c4cccc(c34)[C@H](CC(C)C)N2)cc1 | inactive |  | 
40 | CN(C)S(=O)(=O)N1CCC(Oc2ccc(C(=O)NC3(C)CC3)cc2)CC1 | inactive |  | 
41 | O=C(N[C@@H]1CN[C@H](CO)C1)c1ccncc1 | inactive |  | 
42 | Cc1ccc(C)c(C(=O)NC2CCN(c3cnn(CC4CC4)c(=O)c3)CC2)c1 | inactive |  | 
43 | O=C(Cc1cccs1)N1CCCCCC1c1nc(C2CC2)no1 (configuration not stated) | inactive |  | 
44 | CC(C)(C)C(=O)N1CC[C@@H](CC(=O)O)[C@@H](CCN2CCN(c3cccc(C(F)(F)F)c3)CC2)C1 | inactive |  | 
45 | CC(C)CCN1C(=O)CC[C@]2(C(=O)N3CCN(C)CC3)CCCC[C@@H]12 | 11.2 µM (active) |  | 
46 | O=C1CC(c2ccccc2)N(C(=O)CNC(=O)NCc2ccc(F)cc2)CCCCCN1 (configuration not stated) | inactive |  | 
47 | CCCCCC(=O)Nc1nc2c(s1)C[C@@H]1[C@](C)(CO)[C@H](O)CC[C@@]1(C)[C@@H]2CC(=O)N1CCC(C(N)=O)CC1 | inactive |  | 
48 | O=C(c1ccccc1)N1Cc2ccccc2NC(=O)C12CCNCC2 | inactive |  | 
49 | CC(C)C[C@@H]1N[C@H](C(=O)NCc2ccc(F)cc2)Cc2cn(C)c3cccc1c23 | 14.1 µM (active) |  | 
50 | COCc1nnc(NC(=O)C2c3ccccc3C(=O)N(C3CCCC3)C23CCCC3)s1 (configuration not stated) | 7.94 µM (active) |  | 

Row | Compound | Potency | activity, negative = inhibition | outcome
51 | Cc1noc([C@@H]2CN(S(=O)(=O)c3ccc4c(c3)CCC4)C[C@H]2C(N)=O)n1 | inactive |  | 
52 | CN(CC1CCOC1)C(=O)Nc1ccc(Cl)cc1 (configuration not stated) |  |  | inactive [at 5.79 µM]
53 | CN1C(=O)CC[C@]2(C(=O)NCC3CCCCC3)CCCC[C@@H]12 | inactive |  | 
54 | O=C(c1ccc(C(F)(F)F)cc1)N1CCn2c(nn(-c3cccc(Cl)c3)c2=O)C1 | inactive |  | 
55 | NC(=O)[C@H](CCC(=O)O)NC(=O)[C@@]1(O)C[C@@H](O)[C@H](O)[C@@H](NS(=O)(=O)c2cccc(C(F)(F)F)c2)C1 | inactive |  | 
56 | CCOC(=O)C1CCN(C(=O)C2(c3ccc(NS(C)(=O)=O)cc3)CCCCC2)CC1 | inactive |  | 
57 | Cc1noc(-c2cccn3c(CNC(=O)CCc4ccccc4)nnc23)n1 | inactive |  | 
58 | CCOC(=O)C1CCCN(C(=O)Cc2ccc(N(Cc3cccc(F)c3)C(=O)c3ccco3)cc2)C1 (configuration not stated) | 3.98 µM (active) |  | 
59 | O=C1NCc2ccc(-c3cc4c(ccn4Cc4cccnc4)c(C4=CCOCC4)n3)cc21 | inactive |  | 
60 | CCOCCOC1CCN(C(=O)Cc2cccc(OC)c2)CC1 | inactive |  | 
61 | CCc1ccc(C(=O)N2CCC(c3n[nH]c(=O)n3Cc3ccc(OC)cc3)CC2)cc1 | inactive |  | 
62 | CC(C)N1CC[C@@H]2[C@H]1C(=O)NC[C@H](CCC(=O)NCc1ccccc1)N2C | inactive |  | 
63 | O=C(COc1ccccc1)NCc1ccc2c(c1)CCN2C(=O)c1ccc(F)cc1 | inactive |  | 
64 | CCCNC(=O)c1ccc2c(c1)ncn2-c1ccc(C)cc1C | 11.2 µM (active) |  | 
65 | Cc1noc(C)c1-c1cc2cc(CNC3CCOCC3)oc2c(NC2CCN(C)CC2)n1 | inactive |  | 
66 | COc1ccc(OC)c(CNC(=O)C2(c3ccc(NC(C)=O)cc3)CCCCC2)c1 | inactive |  | 
67 | COCC1CN(C(C)=O)CC12CCN(Cc1ccccc1OC)CC2 (configuration not stated) | inactive |  | 
68 | O=C(CN1C(=O)C(c2ccccc2)=NC12CCCC2)N1CCN(c2ccccc2)CC1 | inactive |  | 
69 | COC(=O)C1=C(C)N=C2SC=C(CC(=O)NCCC(C)C)N2C1c1ccccc1Cl (configuration not stated) | inactive |  | 
70 | CCc1noc([C@@H]2CC(F)(F)CN2C(=O)c2cocn2)n1 | inactive |  | 
71 | CSc1ccc(C2c3c(oc4ccccc4c3=O)C(=O)N2CCCN2CCOCC2)cc1 (configuration not stated) | inactive |  | 
72 | CCN(CC)CCCNC(=O)c1cn(C)c2ccc(S(=O)(=O)N(C)C3CCCCC3)cc2c1=O | inactive |  | 
73 | O=Cc1cccc(-c2cc(F)cc(F)c2)c1 | inactive |  | 
74 | CCNC(=O)c1c(C)oc2c1CN(C(=O)CCc1ccccc1)CC2 | inactive |  | 
75 | N#Cc1cccc(CN2CCC(C3=NC(O)c4cc(F)ccc4N3)CC2)c1 (configuration not stated) | inactive |  | 

Row | Compound | Potency | activity, negative = inhibition | outcome
76 | COc1ccc(-c2noc([C@@H]3CCCN3C(=O)CCc3ccccc3)n2)cc1 | inactive |  | 
77 | Cc1cccc(-n2ncc(C(=O)N3CCC(C)CC3)c2C2CCN(C(=O)OC(C)(C)C)CC2)c1 | inactive |  | 
78 | CN(C1CCc2nn(C)c(=O)n2CC1)S(=O)(=O)c1ccc2c(c1)OCCO2 (configuration not stated) | inactive |  | 
79 | COC(=O)c1ccccc1NC(=O)C(Cc1ccccc1)N1Cc2ccccc2C1=O (configuration not stated) | inactive |  | 
80 | CCOc1cc(C(=O)N2CCC[C@H]2c2nc(-c3ccc(F)cc3)no2)cc(OCC)c1OCC | inactive |  | 
81 | Cc1nc(N(C)C)ncc1C(=O)N[C@@H]1CCOC[C@H]1Oc1ccccn1 | inactive |  | 
82 | COc1ccc(NC(=O)N2CCC(O)(c3csc(CN4CCc5ccccc5C4)n3)CC2)cc1 | inactive |  | 
83 | Cc1cccc(C(=O)N2C[C@@H](Oc3cccnc3)C[C@H]2C(=O)N2CCCC2)c1 | inactive |  | 
84 | CC(C)c1ccc(CNC(=O)c2noc(-c3ccc[nH]c3=O)n2)cc1 | inactive |  | 
85 | O=C(NCCc1ccccc1)N1CCCCCC1CN1CCOCC1 (configuration not stated) | 7.94 µM (active) |  | 
86 | Fc1cccc(CN2CCC(N3CC(OCC4CC4)C34CCCCC4)CC2)c1 (configuration not stated) | 0.501 µM (active) |  | 
87 | COc1ccccc1N1CCN(CCCNC(=O)c2cnn(-c3ccccc3Cl)c2C2CCN(C(=O)OC(C)(C)C)CC2)CC1 | 1.41 µM (active) |  | 
88 | c1cc(CN2CCCCCC2)cc(-c2nc(C3CCOC3)no2)c1 (configuration not stated) | 8.91 µM (active) |  | 
89 | CC(=O)c1ccc(NC(c2ccc(F)cc2)c2nnc(-c3ccccc3)o2)cc1 (configuration not stated) | inactive |  | 
90 | COCc1nc2nccc(-c3ccccc3)n2n1 | inactive |  | 
91 | O=C(Nc1cccc(Cl)c1)[C@@H]1C[C@@H](c2ccc(F)cc2)N([S+](=O)([O-])c2cccnc2)C1 | inactive |  | 
92 | O=C(NCc1ccccc1)[C@@H]1Cc2nc[nH]c2CN1Cc1cccc(OC(F)(F)F)c1 | 10 µM (active) |  | 
93 | CC1(C)[C@H](Cc2cc(-c3ccccc3)on2)C[C@@H]1NCC1CC1 | 12.6 µM (active) |  | 
94 | Cc1nc(N2CCC(NCCNc3ccncc3C)CC2)c2ccsc2n1 | 10 µM (active) |  | 
95 | Cc1cc(C)cc(NC(=O)Cn2nc3n(c2=O)CCCC3)c1 | inactive |  | 
96 | CSc1nc(-c2ccc(F)cc2)nc2c1Cc1c(CO)cnc(C)c1O2 | inactive |  | 
97 | COc1cccc(-c2cc(C(=O)N3CCC(c4nn(C)c(=O)n4C(C)C)CC3)[nH]n2)c1 | inactive |  | 
